High-throughput results: PubChem BioAssay, several laboratories
ADAM10 inh: inhibitors of human ADAM10; O14672; recombinant ADAM10, EDANS/DABCYL FRET peptide cleavage, 3 h; inhibition, % at 7 µM; hit rate 0.62% among 370,000;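 active = inhibition above a per-campaign cutoff equal to the mean of compounds falling between control-based bounds plus 3 SD, cut at about 20% in these data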;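 also: 0% = DMSO wells while the 100% control is not disclosed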
Target sequence (O14672 214-748 limits assumed): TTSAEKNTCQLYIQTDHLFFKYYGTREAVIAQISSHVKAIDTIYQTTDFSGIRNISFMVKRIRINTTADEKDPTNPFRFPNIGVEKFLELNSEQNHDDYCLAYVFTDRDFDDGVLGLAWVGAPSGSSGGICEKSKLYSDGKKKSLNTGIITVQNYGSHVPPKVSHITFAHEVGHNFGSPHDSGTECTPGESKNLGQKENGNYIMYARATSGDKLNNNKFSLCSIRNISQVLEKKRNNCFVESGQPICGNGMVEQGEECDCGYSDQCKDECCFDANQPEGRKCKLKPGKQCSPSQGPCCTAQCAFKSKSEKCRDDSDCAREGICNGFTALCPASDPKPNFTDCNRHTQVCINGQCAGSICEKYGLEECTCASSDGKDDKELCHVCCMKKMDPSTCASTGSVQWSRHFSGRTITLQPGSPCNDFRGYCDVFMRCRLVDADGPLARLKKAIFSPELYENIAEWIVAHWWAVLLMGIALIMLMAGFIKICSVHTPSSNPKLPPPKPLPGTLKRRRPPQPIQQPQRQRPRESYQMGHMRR
ADAM17 inh: inhibitors of human ADAM17 | hit rate 0.83% among 370,000 | recombinant ADAM17, EDANS/DABCYL FRET peptide cleavage | inhibition, % at 6.95 µM | P78536 | AID 720648;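 active = inhibition above the mean of compounds lying between control limits plus 3 SD, set per campaign, cut at about 8.5% in these data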;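 also: 0% = DMSO-only wells as the low control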
sPLA2-III inh: Blocks human group III sPLA2 activity | Q9NZ20 | QFRET BODIPY PC-A2 liposome hydrolysis, fluorescence | inhibition, % at 12.2 µM | hit rate 0.56% among 370,000;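 active = inhibition above mean plus 3 SD of compounds lying within the high and low control bounds, cut at about 19% in these data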;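 also: 0% = median of test compound wells and 100% = no enzyme DMSO wells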
CendR NRP1 mod: NRP-1/CendR interaction modulation | O14786 | FAM-RPARPAR peptide binding to NRP-1, fluorescence polarization | inhibition, % at 25 µM | hit rate 0.85% among 360,000 | AID 602438;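 active = inhibition or corrected inhibition above about 18%, plus a signal ratio from 0.5 to 1.5, limit read from the data, passing the limit was not always enough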
KLK7 zymogen act: activates the human kallikrein-7 zymogen. activation, % at 7 µM. hit rate 0.9% among 370,000. purified proKLK7, EDANS-DABCYL substrate fluorescence; 100% is mature enzyme control, 0% vehicle. P49862;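 active = activation above the mean of all tested compounds plus 3 SD, computed per campaign excluding outliers beyond control limits, cut at about 13% in these data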
KLK7 act conf: proKLK7 activation, confirmation; shares compounds with KLK7 zymogen act; purified proKLK7, EDANS-DABCYL substrate fluorescence; scaled: vehicle 0, mature enzyme 100; activation, % at 7 µM; hit rate 68% among 3,200; AID 686949;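 active = activation, as change over the incubation, above the mean of all tested compounds plus 3 SD, cut at about 13% in these data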
EDANS-DABCYL int: optically interferes with EDANS-DABCYL signal, flagging KLK7 hits; EDANS-DABCYL substrate fluorescence interference, no enzyme, 4 h; solvent 0%, active enzyme control 100%; shares compounds with KLK7 zymogen act; activation, % at 7 µM; hit rate 80% among 3,200;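 active = activation above the all-compound mean plus 3 SD, ignoring values outside control-based bounds, cut at about 4.8% in these data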;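 also: value is the 4 h activation minus the activation read at time zero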
K7 EDANS ctr: optically interferes with EDANS-DABCYL fluorescence, kallikrein-7 activator counter-screen; shares compounds with KLK7 zymogen act; EDANS-DABCYL peptide fluorescence interference, no enzyme; EC50, µM; hit rate 20% among 250;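 active = compounds that raise the fluorescence signal in this interference counterscreen, with EC50 at or below 10 µM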;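 also: intact quenched peptide substrate alone read at 355 nm excitation and 520 nm emission; signal is fluorescence gain from T0 to T4 after four hours at room temperature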
Active calls of the source: *; i = inactive; . = no result shown. Rows were chosen to be rich in hits. Some 3.4% of all compounds tested hit in one or more screens of this group.

SMILES	ADAM10 inh	ADAM17 inh	sPLA2-III inh	CendR NRP1 mod	KLK7 zymogen act	KLK7 act conf	EDANS-DABCYL int	others
O=C(Nc1ccc2c(c1)OCO2)N1CCC(c2nc3ccc(Cl)cc3[nH]2)CC1	1.2	-1.6	-6.3	.	0.3	.	.
COc1ccc(Nc2nc(N)nc(CSC(=S)N3CCCCC3)n2)cc1	0.3	-2.8	-9.2	12.1	0.5	.	.
COc1cc(N/C(N)=N/c2nc(C)cc(C)n2)cc(OC)c1	-21.5	-9.6	-3.2	-4.1	13.8*	-0.1	-0.1
O=C(O)C[C@H]1c2cc(F)ccc2S(=O)(=O)N1C1CCCC1	2.0	-6.8	10.9	14.1	-0.6	.	.
CCOC(=O)CC(=O)CSc1nc(C)cc(C)c1C#N	-71.4	-21.7	-3.9	-0.8	40.9*	61.4*	74.3*
CC(=O)Nc1cccc(-c2cccc3nccn23)c1	i	-400.8	0.5	5.7	17.7*	23.5*	26.6*
COc1ccc(S[C@]2(C(=O)N(C)C)CC(=O)N(C(=O)Nc3ccc(C)c(Cl)c3)[C@@H]2c2ccc(OC)cc2)cc1	1.3	4.0	-0.1	.	-0.4	.	.
Cc1c(C)c2ccc(O[C@@H]3O[C@H](CO)[C@H](O)[C@H](O)[C@H]3O)cc2oc1=O	-149.6	-70.3	5.2	-8.1	0.7	.	.
CCCOc1ccc(C(=O)NNC(=S)NC(C)=O)cc1	3.4	1.2	8.8	-0.3	-0.3	.	.
CCCCOc1ccc2c(c1)/C(=C(\C(Cl)=C(Cl)Cl)[N+](=O)[O-])N2	-49.2	-19.7	-2.0	-43.9	-3.8	.	.
C[C@]12c3[nH]c4cc(-c5ccco5)ccc4c3CCN1C(=O)[C@@H](CC(=O)NCCN1CCOCC1)C[C@@H]2C(=O)N1CCCCC1	-371.2	-95.3	-11.1	-6.0	134.3*	62.6*	60.6*
Cc1ccc2nc3c(cc(C(=O)NCCN4CCOCC4)c(=N)n3CCCN3CCOCC3)c(=O)n2c1	.	.	.	5.1	.	.	.
COC(=O)[C@]12C[C@H](CC(=O)N3CCN(C(=O)C4CC4)CC3)C(=O)N(Cc3ccccc3)C1=C[C@H](C(C)C)O[C@@H]2C1CC1	-6.5	0.8	7.1	.	0.0	.	.
CCN1CCSc2ccc(C(=O)NCc3ccccc3F)cc21	i	i	0.9	-5.3	30.7*	50.0*	-25.9	K7 EDANS ctr=>69.5
O=C(NCc1cccc(C(F)(F)F)c1)C1CC(c2ccccc2F)=NO1 (stereo not given)	1.8	-1.3	3.1	18.7	-0.1	.	.
COc1ccccc1OCC(=O)NCCc1nc2ccccc2[nH]1	0.0	3.7	2.1	7.0	-0.1	.	.
CCOC(=O)COc1ccc2c(c1)C(=O)CC1(CCCCC1)O2	i	-332.7	-8.0	8.2	23.6*	13.5*	10.3*	K7 EDANS ctr=>69.5
Cc1ccccc1NC(=O)COC(=O)COc1ccc2ccc(=O)oc2c1	-349.1	-87.3	3.8	5.0	13.6*	15.6*	-1.5	K7 EDANS ctr=i
Cc1ccccc1N(C)C(=O)C1CCCN1S(=O)(=O)c1cccc2cccnc12 (stereo not given)	-5.5	2.6	10.1	.	-0.7	.	.
CCCCc1cc(=O)oc2c3c(cc(OCC(=O)N4CCC[C@H]4C(=O)O)c12)OC(C)(C)CC3	i	i	-4.7	-0.4	52.6*	57.0*	62.4*
COc1ccc(OC)c(CN2CCN(Cc3cc(=O)oc4cc(O)ccc34)CC2)c1	i	i	-16.6	2.3	58.6*	75.6*	75.1*
C=CCC1(O)C(=O)N2C(=C1C(=O)OCC)c1ccc3ccccc3c1CC2(C)C (stereo not given)	1.4	-3.2	-7.4	-7.4	0.1	.	.
Cc1ccc(C(=O)Oc2coc(CSc3ncccn3)cc2=O)cc1[N+](=O)[O-]	14.3	0.6	7.3	.	.	.	.
CCN(CC)S(=O)(=O)c1ccc(NS(=O)(=O)c2ccc(C)c(C)c2)cc1	-5.7	0.1	-39.1	8.4	0.4	.	.
CN(C)CCn1c(=O)n(-c2cccc(Cl)c2)c(=O)c2c3c(sc21)CCCCC3	-1.2	-1.5	11.9	-14.4	0.4	.	.
SMILES	ADAM10 inh	ADAM17 inh	sPLA2-III inh	CendR NRP1 mod	KLK7 zymogen act	KLK7 act conf	EDANS-DABCYL int	others
CC(C)(C)N1Cc2nnn(Cc3ccccc3)c2-c2cc(N3CCCCC3)ccc2S1(=O)=O	-13.6	-6.8	-0.7	.	-2.3	.	.
OC[C@@H]1CC[C@@H]2O[C@H](CCc3ccc(-c4ccc(F)cc4)cc3)[C@H](n3cc(C4CC4)nn3)C[C@@H]2O1	17.3	6.4	-22.2	.	0.8	.	.
COc1ccc(-n2c(SCC(=O)Nc3ccc4c(c3)OCO4)nc3sc4c(c3c2=O)CCCC4)cc1	-6.7	-0.9	3.1	.	2.8	.	.
COc1ccc(NC(=O)C2=CC(c3cccs3)=NS(=O)(=O)N2C)cc1	-9.2	3.0	8.7	-3.2	-0.4	.	.
CCOC(=O)c1c(NC(=S)Nc2ccc(OCC)cc2)sc2c1CCN(C)C2	-19.8	-5.4	-2.8	-51.3	2.8	.	.
COc1cccc(CNC(=O)[C@H]2CCCN2C(=O)[C@H]2CCCN2C(=O)c2ccc(F)c(F)c2)c1	-5.5	-2.9	0.1	.	-0.1	.	.
CCCCCn1c(=NC(=O)c2ccco2)c(C(=O)OCC)cc2c(=O)n3ccccc3nc21	i	i	-7.0	-10.6	23.7*	32.6*	38.0*
O=C(OCc1cc(=O)oc2cc(O)ccc12)c1cc(S(=O)(=O)N2CCOCC2)ccc1F	i	-358.1	-12.6	-10.0	644.2*	677.2*	654.1*
COc1ccc(C(=O)Oc2ccc3ccc(=O)oc3c2)cc1OC	i	-340.4	6.6	7.5	14.0*	196.6*	193.0*
CCOc1c2ccc(C(=O)NCc3ccc(OC(F)(F)F)cc3)cc2nn1CC	i	-150.8	1.2	-5.3	-5.0	.	.
Cc1ccccc1C1CCC2(CCC(=O)N2CC[C@@H](O)c2ccccc2)CC1 (stereo not given in full)	-3.6	-2.3	-0.9	.	.	.	.
COc1ccc(C2CC(=O)C(c3ccccc3)=CN2Cc2ccccc2)cc1 (stereo not given)	2.0	4.0	-1.5	.	0.5	.	.
CCOCCCn1c(=NC(=O)c2cccs2)c(C#N)cc2c(=O)n3ccccc3nc21	i	i	-0.3	-15.5	53.1*	-432.5	-326.4
